Counter-ions that a name gives are not always drawn.
Tests used:
Details in all cases: incubation time: 27 h, anaerobic, 37 °C;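 for the amine columns active = adjusted P below 0.05 in both replicates with a change the same way and a mean fold change under 0.8 or over 1.25; inactive = the rest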
[1] = system: Clostridium sporogenes DSM 1664; experiment: growth (OD595) fold change vs plate DMSO controls (fold change (ratio)); higher = more growth
Outline: (§1)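 The 96-well mGAM cultures had been kept anaerobic for 27 h at 37 °C before being shaken and read at 595 nm. Blank subtraction, compound background correction with 20 µM compound solutions in water, and a calibration factor of 5 turned the readings into OD. Growth is given as the fold change versus the median of plate DMSO controls. Fold changes above 1.5 were set to NA, and the values are means of 2 biological replicates.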

Escherichia coli IAI1 [2] = experiment: as above
Outline: as §1

[3] = system: Klebsiella aerogenes DSM 30053; experiment: as above
Outline: as §1

[4] = system: Ruminococcus gnavus DSM 108212; experiment: as above
Outline: as §1

[5] = system: Klebsiella aerogenes DSM 30053; experiment: fold change of Histamine concentration vs plate DMSO controls (fold change (ratio)); higher = more amine produced, active = hit call of the paper (significant change in both replicates, either direction)
Outline: (§2)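 Using LC–triple-quadrupole MS with dynamic MRM, amines were quantified against external calibration curves and corrected for drift within each batch. Samples were whole anaerobic mGAM cultures of four gut strains, grown 27 h at 37 °C from OD 0.1 before 1:1 dilution, extracted with cold acetonitrile/methanol containing 0.1% formic acid and centrifuged. Compounds were present at 20 µM final (sweeteners at 50 µM final). The numbers are fold changes versus plate DMSO controls, each the mean of 2 biological replicates.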

[6] = system: Clostridium sporogenes DSM 1664; experiment: fold change of Tryptamine concentration vs plate DMSO controls (fold change (ratio)); higher = more amine produced, active = hit call of the paper (significant change in both replicates, either direction)
Outline: as §2

[7] = system: Ruminococcus gnavus DSM 108212; experiment: as above
Outline: as §2

Escherichia coli IAI1 [8] = experiment: fold change of Putrescine concentration vs plate DMSO controls (fold change (ratio)); higher = more amine produced, active = hit call of the paper (significant change in both replicates, either direction)
Outline: as §2

[9] = system: Klebsiella aerogenes DSM 30053; experiment: as above
Outline: as §2

Escherichia coli IAI1 [10] = experiment: fold change of Cadaverine concentration vs plate DMSO controls (fold change (ratio)); higher = more amine produced, active = hit call of the paper (significant change in both replicates, either direction)
Outline: as §2

[11] = system: Klebsiella aerogenes DSM 30053; experiment: as above
Outline: as §2

[12] = system: Ruminococcus gnavus DSM 108212; experiment: fold change of 2-Phenylethylamine concentration vs plate DMSO controls (fold change (ratio)); higher = more amine produced, active = hit call of the paper (significant change in both replicates, either direction)
Outline: as §2

Structure (SMILES)	growth [1]	growth (Escherichia coli IAI1 [2])	growth [3]	growth [4]	fold change of Histamine concentration [5]	fold change of Tryptamine concentration [6]	fold change of Tryptamine concentration [7]	fold change of Putrescine concentration (Escherichia coli IAI1 [8])	fold change of Putrescine concentration [9]	fold change of Cadaverine concentration (Escherichia coli IAI1 [10])	fold change of Cadaverine concentration [11]	fold change of 2-Phenylethylamine concentration [12]
CN(CCCN1c2ccccc2CCc2ccccc21)CC(=O)c1ccc(Cl)cc1 [Lofepramine] (20 µM)	1.02	0.937	1.02	1.2	0.986 (inactive)	1.04 (inactive)	0.891 (inactive)	1.01 (inactive)	1.03 (inactive)	0.989 (inactive)	0.999 (inactive)	0.851 (inactive)
CCCCOC(=O)c1ccccc1Nc1cccc(C(F)(F)F)c1 [Ufenamate] (20 µM)	0.986	1.07	1.07	0.991	0.944 (inactive)	1.03 (inactive)	1.11 (inactive)	1.06 (inactive)	0.979 (inactive)	1.03 (inactive)	1.02 (inactive)	1.14 (inactive)
c1ccc(C2CN3CCSC3=N2)cc1 (centres undefined) [Tetramisole hydrochloride] (20 µM)	0.855	0.574	1.07	0.976	1.04 (inactive)	0.939 (inactive)	1.01 (inactive)	1.33 (inactive)	1.03 (inactive)	2 (active)	0.992 (inactive)	1.03 (inactive)
OCCN(CCO)c1nc(N2CCCCC2)c2nc(N(CCO)CCO)nc(N3CCCCC3)c2n1 [Dipyridamole] (20 µM)	0.986	1.03	0.521	0.969	0.47 (inactive)	0.971 (inactive)	1 (inactive)	1.03 (inactive)	0.51 (inactive)	1 (inactive)	0.5 (inactive)	0.994 (inactive)
CC(C)Oc1ccc2c(=O)c(-c3ccccc3)coc2c1 [Ipriflavone] (20 µM)	0.986	1.01	0.992	1.03	1 (inactive)	1.01 (inactive)	1.04 (inactive)	0.98 (inactive)	1.02 (inactive)	1.04 (inactive)	0.989 (inactive)	1.02 (inactive)
COc1c(N2CCNC(C)C2)c(F)cc2c(=O)c(C(=O)O)cn(C3CC3)c12 (centres undefined) [Gatifloxacin] (20 µM)	0.0115	0.0496	0.235	0.0125	0.285 (active)	0.0452 (active)	0.226 (active)	0.888 (inactive)	1.02 (inactive)	0.264 (active)	0.97 (inactive)	0.226 (active)
CN1CCN2c3ccccc3Cc3ccccc3C2C1 (centres undefined) [Mianserine hydrochloride] (20 µM)	0.914	0.996	0.995	0.931	0.916 (inactive)	0.952 (inactive)	0.998 (inactive)	1.02 (inactive)	0.98 (inactive)	0.999 (inactive)	0.999 (inactive)	1.03 (inactive)
O=C(O)c1cc(=O)[nH]c(=O)[nH]1 [Orotic acid] (20 µM)	1.11	0.979	1.01	1.22	0.955 (inactive)	1.01 (inactive)	0.967 (inactive)	0.995 (inactive)	1.01 (inactive)	1.03 (inactive)	0.993 (inactive)	0.948 (inactive)
CCCc1ncc(C[n+]2ccccc2C)c(N)n1 [Amprolium hydrochloride] (20 µM)	1.01	0.954	0.982	0.95	1.01 (inactive)	1 (inactive)	1.11 (inactive)	0.995 (inactive)	0.941 (inactive)	0.936 (inactive)	1.03 (inactive)	1.15 (inactive)
C[C@]12CCC(=O)C=C1CC[C@@H]1[C@@H]2[C@@H](O)C[C@@]2(C)[C@H]1CC[C@]2(O)C(=O)CO [Hydrocortisone] (20 µM)	0.958	1.03	0.985	1.03	1.04 (inactive)	1.06 (inactive)	1.01 (inactive)	1.04 (inactive)	1 (inactive)	1.03 (inactive)	1 (inactive)	0.975 (inactive)
CCCNC(C)(C)COC(=O)c1ccccc1 [Meprylcaine hydrochloride] (20 µM)	0.985	1.02	0.991	1.17	1.02 (inactive)	1.01 (inactive)	1.04 (inactive)	1.01 (inactive)	1 (inactive)	1.04 (inactive)	0.991 (inactive)	1.01 (inactive)
CC1=C(/C=C/C(C)=C/C=C/C(C)=C/C(=O)O)C(C)(C)CCC1 [Retinoic acid] (20 µM)	1.05	0.973	1.1	1.04	0.947 (inactive)	1.03 (inactive)	1.03 (inactive)	1.01 (inactive)	1.02 (inactive)	0.989 (inactive)	1.01 (inactive)	0.997 (inactive)

From the supplement of paper PMC12494721
